# Source: PubChem (National Center for Advancing Translational Sciences (NCATS))
# FLuc counter – qHTS profiling assay for firefly luciferase inhibitor/activator using purifed enzyme and Km concentrations of substrates (counterscreen for miR-21 project); Potency, µM (titrated, usually from 57.5 µM), for inactives: at the top dose activity change, negative = inhibition, usual class: inhibitors; purified FLuc, Km substrates, luminescence inhibition; 360,000 compounds, 6.9% hits; AID 588342, 2011;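 further: plate controls were vehicle for no effect and reference inhibitor for full effect; nearly all actives have a fitted effect of over 55% in size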
# Target sequence (P08659 whole entry, looked up): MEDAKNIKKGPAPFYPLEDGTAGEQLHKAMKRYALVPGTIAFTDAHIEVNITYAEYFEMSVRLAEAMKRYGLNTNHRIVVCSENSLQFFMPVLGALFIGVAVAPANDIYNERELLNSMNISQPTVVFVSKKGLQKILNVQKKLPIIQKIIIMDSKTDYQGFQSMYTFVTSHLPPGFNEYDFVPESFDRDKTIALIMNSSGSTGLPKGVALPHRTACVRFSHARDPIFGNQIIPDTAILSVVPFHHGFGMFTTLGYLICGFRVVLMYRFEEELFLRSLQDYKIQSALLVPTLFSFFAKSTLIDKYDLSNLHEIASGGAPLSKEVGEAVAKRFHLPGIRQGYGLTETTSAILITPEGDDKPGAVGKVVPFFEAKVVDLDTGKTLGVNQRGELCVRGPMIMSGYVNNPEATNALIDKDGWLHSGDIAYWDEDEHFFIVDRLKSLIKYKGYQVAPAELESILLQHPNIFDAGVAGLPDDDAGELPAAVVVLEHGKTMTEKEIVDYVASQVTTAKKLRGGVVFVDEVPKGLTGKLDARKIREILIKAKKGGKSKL
#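 Biochemical qHTS of compounds, final roughly 60 µM downward over six points, against 10 nM purified firefly luciferase using Km concentrations of substrates (10 uM D-luciferin, 10 uM ATP) in Tris acetate pH 7.5 buffer; luminescence output.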
# ELG1 DNA repair – qHTS screen for small molecules that inhibit ELG1-dependent DNA repair in human embryonic kidney (HEK293T) cells expressing luciferase-tagged ELG1. HEK293T ELG1-luciferase reporter, luminescence, 16 h; DNA damage induced by 5-fluorouridine. Potency, µM (highest dose often 46.1 µM), without a hit: at the highest dose activity change, negative = inhibition, usual class: inhibitors. 330,000 compounds, 2.3% hits. AID 504467, 2011; further: on the % scale 0 is the no-effect control and ±100 the full control effect; nearly all actives have a fitted effect of over 55% in size
#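 5-Fluorouridine DNA damage + compound/DMSO, 2,000 cells/well, 16 h, 37 °C/5% CO2. ONE-Glo, 30 min RT, luminescence. Readout = decrease in reporter signal.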
# SMN2 splice enh – qHTS Assay for Enhancers of SMN2 Splice Variant Expression | HEK293 SMN2-luciferase splicing reporter, luminescence, 30-36 h | Potency, µM (titrated, usually from 46.1 µM), for inactives: at the highest dose activity change, positive = activation, most hits filed as activators | 210,000 compounds, 2.8% hits | AID 1458, 2008; further: % of control where 0% means no effect; nearly all actives have a fitted effect of over 55% in size
#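 HEK293 cells carry an SMN2 […]–luciferase reporter in which exon 7 inclusion puts luciferase in frame. Cells were plated 10-12 h before compound addition, then incubated 30-36 h at 37C. ONE-Glo luminescence was read; sodium butyrate at 4.5 mM final served as control.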
# ELG1 genotoxic – qHTS screen for small molecules that induce genotoxicity in human embryonic kidney (HEK293T) cells expressing luciferase-tagged ELG1. HEK293T ELG1-luciferase reporter, luminescence, 16 h. Potency, µM (highest dose often 46 µM), without a hit: at the top dose activity change, positive = activation, most hits filed as activators. 330,000 compounds, 1.3% hits; further: % of control where 0% means no effect; nearly all actives have a fitted effect of over 60% in size
#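 Cells (2,000/well) expressing the ELG1-luciferase fusion are dosed by pin tool and kept 16 hr at 37 °C, 5% CO2. Signal comes from ONE-Glo luciferase reagent after 30 min at room temperature.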
# NPC1 prom act – qHTS Assay for NPC1 Promoter Activators; Huh7 NPC1 promoter luciferase reporter, 24 h; Potency, µM (series often up to 9.22 µM), without a hit: at the top dose activation, hits mostly activators; 320,000 compounds, 2.4% hits; AID 485313, 2010; further: % of control where 0% means no effect; nearly all actives have a fitted effect of over 60% in size
#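 Luciferase expression driven by the NPC1 promoter was measured in stably transfected Huh7 cells after a 24 h compound incubation, using a luciferase reagent and a luminescence read.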
# Rab9 promoter act – qHTS Assay for Rab9 Promoter Activators | 320,000 compounds, 2.8% hits | AID 485297, 2010 | Potency, µM (titrated, usually from 9.22 µM), for inactives: at the highest dose activation, negative = inhibition, usual class: activators | Huh7 Rab9 promoter-luciferase reporter, luminescence, 24 h; further: % of control where 0% means no effect; nearly all actives have a fitted effect of over 60% in size
#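 Huh7 cells stably carrying Rab9 promoter–luciferase reporter, plated 1500 cells/well, compound added after 2 h and incubated 24 h at 37 °C; luciferase luminescence then read after 10 min with detection reagent.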
# The depositor's hits bear a star; ? = inconclusive; . = no result given; [ ] = remark or other dose. Shown are actives, neighbours in structure and some others; about 9.4% of the full set was active somewhere. The call rests on the fitted dose curve; in most records, active means well fitted curve in the direction sought with a large enough effect; inconclusive means small, poorly fitted or top-dose-only effect, or another doubt; inactive means no such curve, though single readings can be large; an effect the other way counts as inactive or inconclusive. Potency means the concentration at half of the fitted maximal effect.
SMILES,FLuc counter,ELG1 DNA repair,SMN2 splice enh,ELG1 genotoxic,NPC1 prom act,Rab9 promoter act
CCOc1ccc(NC(=O)CN(C)C(=O)c2ccccc2CCc2ccccc2)cc1OCC,3%,7.3µM*,.,-22%,0%,-5%
CCc1ccc(NC(=O)CSc2ccc(-c3ccco3)nn2)cc1,?,?,-27%,-2%,-3%,0%
COc1ccc2c(c1OC)C(=O)N(c1nccs1)C2,15µM*,?,13µM*,18µM*,?,?
CCN(/C=N/c1sc2c(c1C#N)CCCCC2)CC,4.8µM*,?,11µM*,?,2.5µM*,3.2µM*
O=C1c2ccccc2C(=O)C1c1ccc(O)cc1,?,-4%,-10%,0%,-3%,10%
CN(Cc1ccc(OC(F)F)cc1)C(=O)C1CCN(S(=O)(=O)c2ccc3c(c2)OCCO3)CC1,0%,7.3µM*,.,-4%,2%,-5%
O=C(c1ccc(N2CCOCC2)cc1)c1cccs1,1.9µM*,?,2.5µM*,?,0.89µM*,1.1µM*
Cc1ccc(C(=O)Nc2nnc(S(=O)(=O)N3CCc4ccccc43)s2)cc1,4%,.,.,.,.,.
COc1ccc(Cc2nc3ccc(C(=O)N4C[C@@H](C)O[C@@H](C)C4)cc3o2)cc1OC,15µM*,?,.,?,26%,10%
CN1CCN(/C=N/c2sc3c(c2C#N)CCCCC3)CC1,12µM*,?,16µM*,?,2.5µM*,2.2µM*
Cc1cccnc1Nc1nc(-c2ccccn2)cs1,?,?,.,5.8µM*,?,-1%
O=C(Nc1ccccc1C(=O)OCc1cc(=O)n2c3c(sc2n1)CCCC3)c1cccc(Cl)c1,-2%,.,.,.,.,.
Cn1ncc2c(Nc3cccc(Cl)c3)nc(Nc3cccc(Cl)c3)nc21,?,?,-7%[9.22 µM],-9%,-3%,-4%
COc1cc(OC)cc(-c2nnc(SCc3cccnc3)o2)c1,-17%,4%,-3%,3%,-8%,9%
COc1ccccc1-c1nc2cc(NC(=O)c3ccccc3Cl)ccc2o1,5.4µM*,.,11%,.,.,.
CCCCn1c(Oc2cccc(C(=O)OC)c2)nc2c1c(=O)n(C)c(=O)n2C,-3%,.,.,.,.,.
Nc1[nH]n2c(=O)cc(-c3ccccc3)nc2c1N=Nc1ccccc1,17µM*,6%,-91%,-5%,-11%,-22%
CCOC(=O)Cc1nnc(NC(=O)c2ccccc2OC)s1,17µM*,0%,-8%,13%,7%,-33%
Nc1ccc(C(=O)Nc2ccc3nc(-c4cccnc4)[nH]c3c2)cc1,17µM*,-8%,13%,2%,-6%,6%
CC(C)N=Cc1c(O)[nH]c2ccccc12,3%,-2%,-4%,1%,2%,-7%
CNC(=S)N(C)[C@H]1c2c(ccc3ccccc23)OC[C@H]1CO,-6%,23µM*,-11%,-5%,-1%,3%
COc1ccc(-c2nc(CSCC(=O)NCCc3ccccc3)c(C)o2)cc1,?,.,-57%,.,.,.
COc1ccc(O)c(C(=O)CC(=O)c2ccc(F)cc2)c1,12µM*,?,2.2µM*,?,0.56µM*,0.71µM*
Cc1ccc(C)c(C(=O)CSc2nc3cc(C(=O)NC4CCCC4)ccc3c(=O)n2CC2CCCO2)c1 (configuration not stated),-2%,.,.,.,.,.
COC(=O)c1c(NC(=O)CCCC(=O)O)sc(C)c1C,8%,1%,-12%,1%,-3%,-1%
SMILES,FLuc counter,ELG1 DNA repair,SMN2 splice enh,ELG1 genotoxic,NPC1 prom act,Rab9 promoter act
CC(=O)c1c(C)[nH]c(C(=O)Nc2cccc(S(=O)(=O)N(C)C)c2)c1C,-18%,?,11µM*,?,1%,?
O=c1/c(=C/c2ccc(O)c([N+](=O)[O-])c2)sc2nc3ccccc3n12,6.7µM*,?,-20%,12%,26%,3%
O=C(N/N=C/c1cccc(O)c1)c1cc(-c2ccc3c(c2)OCO3)n[nH]1,5.4µM*,?,8%,-2%,-2%,1%
O=C(NCc1ccccc1)c1ccc2c(c1)sc1nc(-c3ccc(F)cc3)cn12,1%,.,.,.,.,.
O=C(/C=C/c1ccccc1)Nc1ccc(Cl)cn1,2.7µM*,?,13µM*,?,?,?
Clc1ccccc1Cn1cccc1C1=NC(Cc2ccccc2)CO1 (configuration not stated),5%,.,-26%,.,.,.
Cc1cc(Cl)ccc1OCc1nc(-c2ccc(-n3cccc3)cc2)no1,-1%,.,-8%,.,.,.
CC(=O)c1ccc(NC(=O)CSc2nc(C3CCCC3)nc3c2c(=O)n(C)c(=O)n3C)cc1,-3%,.,.,.,.,.
CC(Sc1nnc(NCc2ccccc2)s1)C(=O)Nc1ccc2c(c1)C(=O)c1ccccc1C2=O (configuration not stated),?,-23%,1.3µM*,8%,?,?
CC(C)(C)NC(=O)N1CCC(C(=O)O)CC1,0%,.,.,.,.,.
CCc1ccc(NS(=O)(=O)c2ccc3[nH]cc(C(=O)N4CCc5ccccc54)c(=O)c3c2)cc1,21µM*,?,?,?,12%,23%
Cc1cc(Nc2ccccc2)nc(-c2ccccc2O)n1,0%[2.3 µM],8%,-9%,1%,16%,16%
CC(=O)c1c(C)[nH]c(C(=O)OCc2csc(CC(=O)Nc3ccccc3C)n2)c1C,.,13µM*,.,-2%,.,.
O=C1COc2ccc(C(=O)COC(=O)c3ccc(Cl)cc3[N+](=O)[O-])cc2N1,0%,-18%,.,.,0%,-8%
CCN1CCc2c(sc(-n3cccc3)c2C(C)NC(=O)Nc2cc(Cl)c(OC)cc2OC)C1 (configuration not stated),5%,.,.,.,.,.
COc1ccc(C(=O)NNC(=O)COC(=O)c2sccc2C)cc1,.,11%,.,-3%,-2%,1%
O=C(Nc1ccccc1F)NC1CCCCCCC1,12µM*,?,.,?,?,4µM*
COc1ccc(NC(=S)c2ccccc2)cc1,11µM*,?,14µM*,?,?,?
Cc1ccc(-c2ccc(/C=C/C(=O)c3ccccc3)o2)cc1,?,?,14%,1%,-1%,3%
C=CCC[C@H](Cc1ccc(F)cc1)C(=O)OC[C@@H](Cc1c[nH]c2ccccc12)NC(=O)[C@@H](CC=C)CC(=O)N(CCO)Cc1ccccc1,.,26µM*,.,-7%,.,.
COc1ccc(CNCc2c(C(=O)O)c(C)n(Cc3ccccc3C)c2C)c(OC)c1,-11%,.,-1%,.,.,.
O=C(Nc1ccc(S(=O)(=O)N2CCOCC2)cc1)c1ccc(Br)o1,1%,-4%,-22%,-4%,2%,-7%[1.84 µM]
